In PubChem BioAssay AID1159580 (chemical genetic matrix, 2015):
Screen size: about 5,500 compounds; about 2,000 (36%) were called active. About 18% were inconclusive and are not listed. This is one part of the list. Values without a mark were called inactive. No stated cut-off is given here; in the data, active means normalized growth mostly below about 0.91 (no sharp cut-off); inconclusive means no clear call, values can overlap the other calls; inactive means mostly above about 0.92.

Assay: chemical genetic growth profiling, strain panel (AID 1159580);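 further: tested at 20 µM; growth read once vehicle control cultures reached saturation at 30 °C; 1 = growth at the plate median or of vehicle wells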
Details: S. cerevisiae deletion strains, growth OD
[1] = locus YHR030C, strain SLT2, stronger effect = lower value
[2] = locus YHR079C, strain IRE1, stronger effect = lower value
[3] = locus YJL095W, strain BCK1, stronger effect = lower value
[4] = locus YJR066W, strain TOR1, stronger effect = lower value
[5] = locus YLR113W, strain HOG1, stronger effect = lower value
[6] = locus YNL183C, strain NPR1, stronger effect = lower value
[7] = locus YOR231W, strain MKK1, stronger effect = lower value
[8] = locus YPL256C, strain CLN2, stronger effect = lower value

Row | Compound | normalized growth [1] | normalized growth [2] | normalized growth [3] | normalized growth [4] | normalized growth [5] | normalized growth [6] | normalized growth [7] | normalized growth [8]
1 | CC(C)=CCC/C(C)=C/CC/C(C)=C/CO | 0.416 (active) | 0.506 (active) | 0.609 (active) | 0.804 (active) | 0.35 (active) | 0.732 (active) | 0.407 (active) | 0.388 (active)
2 | CC(C)=CCC/C(C)=C/CC/C(C)=C/CC/C(C)=C/CO | 1.06 | 1.05 | 1.04 | 0.944 | 0.975 | 0.932 | 0.998 | 1.08
